# Measurements published in the supplement of paper PMC4466140.
# B1: unnamed (peptide)
# chain: HAPPLPPTAPPPPSL
# Target: ScPex13
# Test: SPOT peptide array binding signal intensity (averaged, normalized) (arbitrary units (background-subtracted, floor 0; scale differs between SH3 domains)); higher = stronger binding of the SH3 domain to the peptide
# In short: (§1)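 Binding signal is given in arbitrary units that differ between domains and is the normalized, background-subtracted spot intensity averaged across replicates. Each GST-SH3 fusion from one of four yeast species was made in E. coli BL21(DE3), purified on glutathione Sepharose and incubated at 10 μg/ml overnight at 4°C on cellulose-bound synthetic 15-mer peptides in which cysteines were replaced by serines. Detection used anti-GST antibody, an HRP anti-mouse secondary and luminol, followed by imaging and Genespotter quantification.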
row,Binder,SPOT peptide array binding signal intensity
1,B1,≤ 0

# Target: ScRvs167
# Test: as above
# In short: as §1
row,Binder,SPOT peptide array binding signal intensity
1,B1,≤ 0

# Target: ScSho1
# Test: as above
# In short: as §1
row,Binder,SPOT peptide array binding signal intensity
1,B1,≤ 0

# Target: ScSla1-D1-D2
# Test: as above
# In short: as §1
row,Binder,SPOT peptide array binding signal intensity
1,B1,≤ 0

# Target: ScSla1-D3
# Test: as above
# In short: as §1
row,Binder,SPOT peptide array binding signal intensity
1,B1,1.75

# Target: SpAbp1-D1
# Test: as above
# In short: as §1
row,Binder,SPOT peptide array binding signal intensity
1,B1,≤ 0

# Target: SpBbc1
# Test: as above
# In short: as §1
row,Binder,SPOT peptide array binding signal intensity
1,B1,1.5

# Target: SpBzz1-D1
# Test: as above
# In short: as §1
row,Binder,SPOT peptide array binding signal intensity
1,B1,148

# Target: SpBzz1-D2
# Test: as above
# In short: as §1
row,Binder,SPOT peptide array binding signal intensity
1,B1,≤ 0

# Target: SpCyk3
# Test: as above
# In short: as §1
row,Binder,SPOT peptide array binding signal intensity
1,B1,≤ 0

# Target: SpHof1
# Test: as above
# In short: as §1
row,Binder,SPOT peptide array binding signal intensity
1,B1,≤ 0

# Target: SpHof1-2
# Test: as above
# In short: as §1
row,Binder,SPOT peptide array binding signal intensity
1,B1,≤ 0

# Target: SpHof1-3
# Test: as above
# In short: as §1
row,Binder,SPOT peptide array binding signal intensity
1,B1,≤ 0

# Target: SpHse1
# Test: as above
# In short: as §1
row,Binder,SPOT peptide array binding signal intensity
1,B1,≤ 0

# Target: SpLsb1
# Test: as above
# In short: as §1
row,Binder,SPOT peptide array binding signal intensity
1,B1,≤ 0

# Target: SpLsb4
# Test: as above
# In short: as §1
row,Binder,SPOT peptide array binding signal intensity
1,B1,≤ 0

# Target: SpMyo1
# Test: as above
# In short: as §1
row,Binder,SPOT peptide array binding signal intensity
1,B1,1320

# Target: SpNbp2
# Test: as above
# In short: as §1
row,Binder,SPOT peptide array binding signal intensity
1,B1,≤ 0

# Target: SpPex13
# Test: as above
# In short: as §1
row,Binder,SPOT peptide array binding signal intensity
1,B1,≤ 0

# Target: SpRvs167
# Test: as above
# In short: as §1
row,Binder,SPOT peptide array binding signal intensity
1,B1,2.67

# Target: SpSla1-D1-D2
# Test: as above
# In short: as §1
row,Binder,SPOT peptide array binding signal intensity
1,B1,7

# Target: SpSla1-D3
# Test: as above
# In short: as §1
row,Binder,SPOT peptide array binding signal intensity
1,B1,≤ 0
